From PubChem BioAssay (NCI)
Values joined by “and” are separate entries in the source; they are usually repeats but may differ in a detail not shown here. Equal values may be shown once. Compounds without any hit were thinned out: in the full panel of roughly 79,000, 15% have a hit. No stated cut-off is given here; in the data, active means growth inhibition above about 70%; inactive means the rest.

Columns and labels:
[1] = NCI Yeast Anticancer Drug Screen. Data for the rad50 strain (AID 155);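 further: 0% = growth of vehicle-only cultures of the same strain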; conditions: S. cerevisiae rad50 strain growth inhibition, stronger effect = higher value; at 50.0 µM unless noted
In short: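 Yeast carrying a defined DNA repair defect were exposed to test compounds, and growth was compared with vehicle-treated controls to give percent inhibition.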

[2] = NCI Yeast Anticancer Drug Screen. Data for the mec2-1 strain (AID 157); conditions: S. cerevisiae mec2-1 strain, stronger effect = higher value; at 50.0 µM unless noted
In short: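 Vehicle-treated cultures served as reference for growth inhibition of compound-exposed mec2-1 yeast.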

[3] = NCI Yeast Anticancer Drug Screen. Data for the sgs1 mgt1 strain (AID 161);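 further: 0% = growth of cultures given vehicle only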; conditions: S. cerevisiae sgs1 mgt1 strain, stronger effect = higher value; at 50.0 µM unless noted
In short: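 Read-out: growth inhibition vs vehicle controls. Cells: mutant yeast strain deficient in DNA damage repair.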

[4] = NCI Yeast Anticancer Drug Screen. Data for the cln2 rad14 strain (AID 165);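 further: 0% = growth equal to vehicle treated cultures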; conditions: S. cerevisiae cln2 rad14 strain, stronger effect = higher value; at 50.0 µM unless noted
In short: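 Each compound was tested on cln2 rad14 yeast. Inhibition of growth was calculated against vehicle-exposed controls.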

[5] = NCI Yeast Anticancer Drug Screen. Data for the bub3 strain (AID 167); conditions: S. cerevisiae bub3 mutant strain, stronger effect = higher value; at 50.0 µM unless noted
In short: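 Compounds were applied to a genetically altered yeast strain carrying a cell-cycle control defect. Growth inhibition was scored against vehicle-treated controls.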

[6] = NCI Yeast Anticancer Drug Screen. Data for the mlh1 rad18 strain (AID 175); conditions: S. cerevisiae mlh1 rad18 strain growth inhibition, stronger effect = higher value; at 50.0 µM unless noted
In short: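 Vehicle-treated cultures served as the reference for growth inhibition in a yeast strain carrying DNA damage repair alterations exposed to each compound.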

Measured: growth inhibition

CN(C)CC(O)(C(=O)c1ccccc1)c1ccccc1 (stereo unspecified)
inactive: [1] -4.35% | [2] -9.8% | [3] -13.5% | [4] -25.2% | [5] -19.6% | [6] -6.05%

O=C(O)COc1ccc([N+](=O)[O-])cc1[N+](=O)[O-]
inactive: [1] 20.9% | [2] 14% | [3] 22.4% | [4] 7.95% | [5] 3.95% | [6] 16.6%

O=C(O)/C(I)=C(\I)c1ccccc1
inactive: [1] -0.55% | [2] -6.7% | [3] 4.7% | [4] -9.3% | [5] 2.45% | [6] 8.5%

COc1ccc(N=N/C(=N/NC(=O)c2cc(Cl)ccc2C(=O)c2ccccc2)c2ccc(N(CCC#N)CCC#N)cc2C)cc1
inactive: [1] 3.2% | [2] 12.6% | [3] -32.9% | [4] 12.5% | [5] -11.9% | [6] 12.8%

O=S(=O)(Nc1cccc(O)c1)c1ccccc1
inactive: [1] 6% | [2] -12.1% | [3] 6.8% | [4] 14.7% | [5] 3% | [6] 13.2%

O=S(=O)(/C(=C\c1ccccc1)c1ccccc1)c1ccccc1
inactive: [1] -4.8% | [2] -12.4% | [3] -12.8% | [4] -17.7% | [5] -4.5% | [6] -6.65%

CN(C)C(=O)NN1CCCCCC1
inactive: [1] 7.25% | [2] 13.9% | [3] -14.2% | [4] -14.7% | [5] 13.3% | [6] -13.3%

CC(C)N(C(=S)S)C(C)C
inactive: [1] 9.5% | [2] 4.95% | [3] 16.6% | [4] -0.65% | [5] -26.4% | [6] -19.2%

O=C(N1CCN(C(=O)S(=O)(=O)c2ccccc2)CC1)S(=O)(=O)c1ccccc1
inactive: [1] 29.9% | [2] -16.9% | [3] 19.8% | [4] 20.1% | [5] 1.85% | [6] -3.55%

CC(C)N1C(=O)N(Cl)C2C1N(Cl)C(=O)N2Cl (stereo unspecified)
inactive: [1] 15% | [2] -0.4% | [3] -6.7% | [4] 22.6% | [5] -3.55% | [6] 53.9%

COc1ccc(C=O)cc1OCc1ccccc1
inactive: [1] -10.2% | [2] -29.4% | [3] -3.15% | [4] -7.35% | [5] -18.2% | [6] 7.55%

O=C1CCCCC(=O)Nc2ccccc2N1
inactive: [1] -22.2% | [2] -15.8% | [3] -6.85% | [4] 0.9% | [5] -4.9% | [6] -20.8%

CC(C(=O)O)N1C(=O)CNC1=O (stereo unspecified)
inactive: [1] -1.85% | [2] -4.05% | [3] 1.15% | [4] -37.6% | [5] 1.25% | [6] -12.8%

CC1=NCC23CC(=O)C4C(CCC5(C)CC(O)CCC45C)C2CCC13 (stereo unspecified)
inactive: [1] 0.85% | [2] -0.95% | [3] 7.6% | [4] -36.6% | [5] 20.4% | [6] 1.9%

O=C1NC(N/N=C\C(O)C(O)C(O)CO)=N/C1=C/c1ccc(Cl)cc1 (stereo unspecified)
inactive: [1] 43.2% and 45.5% | [2] 37% and 43% | [3] 44.8% and 35.1% | [4] 36.8% and 26.8% | [5] 38.1% and 43% | [6] 14.8% and 38.6%

CCCC(=O)NC1CCc2cc(OC)c(OC)c(OC)c2-c2ccc(OC)c(=O)cc21 (stereo unspecified)
inactive: [1] 27.4% | [2] -40.5% | [3] 23.1% | [4] -0.9% | [5] 3.45% | [6] 3.2%

CC(=O)CC(=O)Nc1ccc(-c2ccc(NC(=O)CC(C)=O)c(Cl)c2)cc1Cl
inactive: [1] -22.2% | [2] -27.7% | [3] -10.2% | [4] 1.9% | [5] -16.6% | [6] -6.35%

Cc1cc(N(CCC#N)CCC#N)ccc1/C=N/NC(=O)c1ccccc1
inactive: [1] 6.1% | [2] -2.35% | [3] -10.1% | [4] 6.3% | [5] 5.95% | [6] -47.5%

O=S1(=O)C(c2cccc(F)c2)=C(O)c2cc3ccccc3nc21
inactive: [1] 15.8% | [2] 5.45% | [3] 11.6% | [4] -20.6% | [5] -23.8% | [6] 9.45%

NC(=O)C1CC1
inactive: [1] -9.4% | [2] 2.25% | [3] -9.7% | [4] -7.7% | [5] 9.25% | [6] -4%

CCOC(=O)c1ccc(NCc2ccc(CNc3ccc(C(=O)OCC)cc3)cc2)cc1
inactive: [1] -35.4% | [2] -18.2% | [3] -36.2% | [4] -11.8% | [5] -21.4% | [6] -27%

NC(=O)c1c(NC=O)ncn1C1OCC(O)C(O)C1O (stereo unspecified)
inactive: [1] -7.95% | [2] -3.85% | [3] 2% | [4] -42% | [5] -1.3% | [6] 12.8%

Cc1ccnc(NCCCNc2nccc(C)n2)n1
inactive: [1] 22.6% | [2] -1.4% | [3] 14.1% | [4] 36.8% | [5] 5.2% | [6] 22.3%

COC1=C2C[C@H](C)C[C@H](OC)[C@H](O)[C@@H](C)/C=C(\C)[C@H](OC(N)=O)[C@H](OC)/C=C\C=C(/C)C(=O)NC(=C(/C=N/N3CCN(C)CC3)C1=O)C2=O
inactive: [1] 7.15% | [2] 0.05% | [3] -7.8% | [4] -8.75% | [5] 2.75% | [6] 18.8%

COC1C(OC(=O)c2ccc(C)[nH]2)C(O)C(Oc2ccc3c(O)c(NC(=O)c4c[nH]c(C(=O)Nc5c(O)c6ccc(OC7OC(C)(C)C(OC)C(OC(=O)c8ccc(C)[nH]8)C7O)c(C)c6oc5=O)c4C)c(=O)oc3c2C)OC1(C)C (stereo unspecified)
inactive: [1] 17% | [2] 8.45% | [3] 15.2% | [4] 24.7% | [5] 11.4% | [6] 26.6%

Cc1cc(Cl)ccc1OCC(=O)NCCO
inactive: [1] 33.4% | [2] 19.9% | [3] 13.8% | [4] 10.4% | [5] 2.8% | [6] 12%

COc1cc(C(=O)O)cc(I)c1OC
inactive: [1] -3.3% | [2] 25.1% | [3] 3.95% | [4] -15.4% | [5] -4.55% | [6] -8.95%

Brc1ccc(-c2ccccc2)cc1
inactive: [1] 28.8% | [2] 17.8% | [3] 17.2% | [4] 15.1% | [5] 8.9% | [6] 21.4%

COc1ccc(/C(=N/N)C(C)(C)C)cc1
inactive: [1] 5.8% | [2] -2.8% | [3] -7.95% | [4] -15.8% | [5] -1.6% | [6] -1.9%

CCCc1cc(Cl)ccc1OCC(=O)O
inactive: [1] 32.4% | [2] 18.9% | [3] 14.1% | [4] 11.6% | [5] 20.5% | [6] 10.3%

CC1CCCN2C(=O)CN(c3ccccc3)CC(=O)N12 (stereo unspecified)
inactive: [1] 13.6% | [2] 2.45% | [3] -4.7% | [4] 14.9% | [5] 5.35% | [6] 1.95%

O=C(O)CCC(CC(=O)O)C(=O)O (stereo unspecified)
inactive: [1] 19.1% | [2] 4.95% | [3] 16% | [4] 13.7% | [5] 23.9% | [6] 15.4%

CCCCCCCCCCCCCCCc1ccc(N)c(OC2OC(CO)C(O)C(O)C2O)c1 (stereo unspecified)
inactive: [1] -2.15% and -16.8% | [2] 6.7% and -18.2% | [3] 8.8% and 8.55% | [4] -8.15% and -28.3% | [5] -5.6% and 0.95% | [6] 18.1% and -0.4%

O=[n+]1c2c(n([O-])c3ccccc31)CCCCCCCCCC2
inactive: [1] -52.6% | [2] -1.95% | [3] 7.15% | [4] -35.2% | [5] 0.95% | [6] 7.9%

Fc1ccc2c(c1)-c1ccccc1C2
inactive: [1] -0.1% | [2] -14.6% | [3] -2.65% | [4] 4.95% | [5] -0.95% | [6] -19.6%

O=C(CSc1nnc(-c2ccc(N=Cc3ccc(Cl)cc3)cc2)o1)Nc1cccc([N+](=O)[O-])c1
inactive: [1] -1.95% | [2] -11.1% | [3] 3.85% | [4] 18.1% | [5] -40% | [6] 2.45%

CC(O)CNc1nc(N)[nH]c(=O)c1[N+](=O)[O-] (stereo unspecified)
inactive: [1] 4.45% | [2] 2.35% | [3] 1.45% | [4] -41.5% | [5] -9.95% | [6] -1.6%

Cc1ccc(-c2cc(-c3ccccc3)c(C#N)c(=O)n2C2OC(CO)C(O)C(O)C2O)cc1 (stereo unspecified)
inactive: [1] -6.55% | [2] -0.3% | [3] 2.25% | [4] 28.1% | [5] 8.65% | [6] 2.95%

CC(=O)OC1=C2OC(=O)C3(C2C=CC=C1)C1C=CC=CC13 (stereo unspecified)
inactive: [1] -17.9% | [2] 1.3% | [3] 2.8% | [4] -2.45% | [5] -13.8% | [6] -1.95%

CCCCCCCCCCCCCCCCCCS(=O)(=O)CC(O)CO (stereo unspecified)
inactive: [1] -4.45% | [2] 5.2% | [3] -1.4% | [4] 2.4% | [5] -11% | [6] 12.4%

CC(C)OC(=O)/C=C/CCCC1CCCCC1
inactive: [1] -10.5% | [2] 6.15% | [3] 7.95% | [4] 2.35% | [5] 18.7% | [6] -15.2%
